The list is not random: actives were taken first. Their share in the collection is about 0.74%.
LANA DNA inh: blocks KSHV LANA C-terminal domain binding to DNA; inhibition, % at 9 µM; actives 0.078% (n = 340,000); MBP-C-LANA/FAM-LBS DNA binding, fluorescence polarization;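 active = highest replicate inhibition at or above 60% at 9 µM, even if other replicates fall short; inactive = all replicates below 60% inhibition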
RTF Ca sens act: cardiac RTF calcium sensitization; P19429+P45379; IANBD-labeled TnC RTF fluorescence at EC20 calcium; 0% EC20 calcium, 100% full calcium; activation, % at 7.2 µM; actives 0.24% (n = 340,000);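 active = activation above the mean over all tested compounds plus 3 SD, cut at about 30% in these data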;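 also: rise in fluorescence read as greater calcium sensitivity of cardiac thin filaments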
RTF Ca sens inh: cardiac RTF calcium desensitization | actives 0.12% (n = 340,000) | AID 493244 | P19429+P45379 | inhibition, % at 7.15 µM | IANBD-labeled cardiac RTF, Ca2+ fluorescence;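 active = inhibition above the mean inhibition of all tested compounds plus 3 SD, cut at about 17% in these data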;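 also: assay run at fixed EC70 calcium of 1.6 mM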
Keap1-Nrf2 PPI: disrupts human Keap1 binding to Nrf2 peptide; Q14145; Keap1 Kelch-Nrf2 peptide fluorescence polarization, 1536-well; inhibition, % at 9.4 µM; actives 0.15% (n = 340,000); in the data active = inhibition above about 12%; inconclusive = no clear call, values can overlap the other calls; inactive = below about 7.3%;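 also: human Keap1 Kelch domain with fluorescein labeled Nrf2 9mer peptide probe; higher means more block of Keap1 binding to Nrf2 peptide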
eLon inh: E. coli protease La inhibition. purified E. coli Lon protease, fluorescence polarization. inhibition, % at 7.94 µM. actives 0.42% (n = 360,000). AID 602123; in the data active = inhibition above about 13%, passing the limit was not always enough
Target sequence (P0A9M0 whole entry, looked up): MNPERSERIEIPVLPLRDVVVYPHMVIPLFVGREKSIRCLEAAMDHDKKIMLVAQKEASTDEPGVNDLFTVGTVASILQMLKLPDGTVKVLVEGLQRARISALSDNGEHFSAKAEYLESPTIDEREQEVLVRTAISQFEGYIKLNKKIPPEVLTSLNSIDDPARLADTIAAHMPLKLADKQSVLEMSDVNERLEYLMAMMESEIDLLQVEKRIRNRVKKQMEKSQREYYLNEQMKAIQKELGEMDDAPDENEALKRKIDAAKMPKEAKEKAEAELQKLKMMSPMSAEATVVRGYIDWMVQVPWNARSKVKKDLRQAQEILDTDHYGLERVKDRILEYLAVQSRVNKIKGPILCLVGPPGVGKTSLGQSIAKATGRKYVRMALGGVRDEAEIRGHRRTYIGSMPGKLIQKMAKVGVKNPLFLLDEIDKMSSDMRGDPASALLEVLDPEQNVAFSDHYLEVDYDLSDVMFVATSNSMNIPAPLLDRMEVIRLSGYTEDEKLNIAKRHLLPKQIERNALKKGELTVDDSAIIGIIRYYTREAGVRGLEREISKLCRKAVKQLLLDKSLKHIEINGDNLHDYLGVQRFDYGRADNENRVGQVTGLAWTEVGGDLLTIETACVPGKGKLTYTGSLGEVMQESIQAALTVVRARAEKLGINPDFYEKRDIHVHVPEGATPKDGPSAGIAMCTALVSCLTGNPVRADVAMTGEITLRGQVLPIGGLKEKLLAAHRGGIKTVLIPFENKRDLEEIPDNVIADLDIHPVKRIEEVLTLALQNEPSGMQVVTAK
RTF Ca inh conf: confirmation of inhibitors of cardiac thin filament calcium sensitivity; shares compounds with RTF Ca sens inh; reconstituted cardiac thin filaments, calcium sensitivity fluorescence; inhibition, % at 7.15 µM; actives 8% (n = 360); AID 504635; in the data active = inhibition above about 18%
Of the large screens only hits and unclear results are named; the others gave an inactive call (follow-up assays come after a bar, where shown); ! = not confirmed by another sample.

OCCNc1ncnc2c1ncn2[C@H]1CN(Cc2ccncc2)C[C@@H](CO)O1	none (no result: LANA DNA inh, RTF Ca sens act, RTF Ca sens inh, Keap1-Nrf2 PPI)
O=C(/C=C/c1cccc(Cl)c1)OCc1cn2cc(Cl)ccc2n1	none
O=c1[nH]c2cc3ccccc3cc2nc1-c1nnnn1C1CCCC1	none (no result: LANA DNA inh, RTF Ca sens act, RTF Ca sens inh, Keap1-Nrf2 PPI)
CN1CCCC(CN2c3ccccc3Sc3ccccc32)C1 (configuration not stated)	RTF Ca sens inh 24 | RTF Ca inh conf inactive
O=C(CSc1nnnn1-c1ccc2c(c1)OCCO2)N1CCc2ccccc21	none
CCOC(=O)/C(=C/C1=CC(=C/N(C)C)/C(=O)O1)C(C)=O	RTF Ca sens act 53
COc1ccc(OC)c(-n2c(SCC(=O)N3CCc4ccccc43)nc3c(c2=O)SCC3)c1	RTF Ca sens inh 40 | RTF Ca inh conf inactive
CCOC(=O)[C@H](CCc1ccccc1)N[C@@H](C)C(=O)N1C(C(=O)O)C[C@@H]2CCC[C@@H]21 (some centres not stated)	RTF Ca sens inh 23.4 | RTF Ca inh conf inactive
Fc1ccc([C@@H]2CCNC[C@H]2COc2ccc3c(c2)OCO3)cc1	RTF Ca sens inh 20! | RTF Ca inh conf inactive
O=C(CCCN1C(=O)/C(=C\c2ccccc2)SC1=S)N1CCOCC1	none
CCN(C(=O)c1ccc(NC(=O)C2CCCCC2C(=O)O)cc1)c1ccccc1 (configuration not stated)	none (no result: LANA DNA inh, RTF Ca sens act, RTF Ca sens inh, Keap1-Nrf2 PPI)
Cc1c(Cl)c([N+](=O)[O-])nn1CC(=O)NCc1cccs1	RTF Ca sens inh 18.2 | RTF Ca inh conf inactive
O=C(CCN1CCCCC1)c1cccc(Cl)c1	none
Cc1ccc(S(=O)(=O)Nc2ccc3c(c2)CC(=O)N([C@H](C)CO)C[C@@H](C)[C@H](CN(C)S(=O)(=O)c2ccccc2)O3)cc1	none
CC1CCN(C(=O)COC(=O)CSc2ccc(C(N)=O)cc2[N+](=O)[O-])CC1	RTF Ca sens inh 17.2 | RTF Ca inh conf inactive
C=CCNc1nc(-c2sc(NC(=O)C(C)(C)C)nc2C)c(-n2cc(-c3ccccc3)nn2)s1	none (no result: LANA DNA inh, RTF Ca sens act, RTF Ca sens inh, Keap1-Nrf2 PPI)
CCCS(=O)(=O)c1ncc(Cl)c(C(=O)Nc2ccc(S(=O)(=O)Nc3ncccn3)cc2)n1	Keap1-Nrf2 PPI 42.1
O=C1NC[C@H](CCCCN2C[C@H](Cc3ccccc3)N(CCC3CCCCC3)C(=O)C2=O)N(Cc2ccccc2)C1=O	none (no result: LANA DNA inh, RTF Ca sens act, RTF Ca sens inh, Keap1-Nrf2 PPI)
CCn1ncc(/C=C2/SC(=S)NC2=O)c1C	RTF Ca sens inh 18.7 | RTF Ca inh conf inactive
Cc1ccc(NC(=O)CSc2nnc3n2CCCCC3)cc1	RTF Ca sens inh 21.6 | RTF Ca inh conf inactive
CCc1nc2ccc(C(=O)Nc3cccc(NS(C)(=O)=O)c3)cn2c1N(C)C(=O)c1cccc(OC)c1	none (no result: LANA DNA inh, RTF Ca sens act, RTF Ca sens inh, Keap1-Nrf2 PPI)
CC(=Cc1ccccc1)C=C1SC(=S)N(CCCC(=O)Nc2ccc(C(=O)O)cc2)C1=O	none (no result: LANA DNA inh, RTF Ca sens act, RTF Ca sens inh, Keap1-Nrf2 PPI)
COc1ccccc1/C=C1\SC(=S)N(CCC(=O)Nc2ccc(C(=O)O)c(O)c2)C1=O	none
COc1ccc(-c2coc3c(C(=O)NCc4ccc(OC)c(OC)c4)cccc23)c(C)c1	none (no result: LANA DNA inh, RTF Ca sens act, RTF Ca sens inh, Keap1-Nrf2 PPI)
COc1ccc(CN(C)C(=O)COC(=O)c2c(-c3ccccc3Cl)noc2C)cc1	RTF Ca sens inh 17.6 | RTF Ca inh conf inactive
CCCCCCCCCCCCCCCC(=O)OC(CC(=O)O)C[N+](C)(C)C (configuration not stated)	RTF Ca sens inh 18.5 | RTF Ca inh conf inactive
COc1ccc(-n2c(O)c(/C=N/NS(=O)(=O)c3ccc(C)c([N+](=O)[O-])c3)c3ccccc3c2=O)cc1OC	RTF Ca sens act 128
Cc1ccc(-n2c(SCC(=O)Nc3ccc4c(c3)OCCO4)nnc2-c2ccco2)cc1	RTF Ca sens inh 17.4 | RTF Ca inh conf inactive
CC(=O)OCCNc1cc(N2CCN(C)CC2)c2noc3c2c1C(=O)c1ccccc1-3	none
Cc1ccc(NS(=O)(=O)c2ccc(/C=C/C(=O)O)cc2)cc1Cl	RTF Ca sens inh 21 | RTF Ca inh conf inactive
COc1cc(/C=C2/SC(=S)N(Cc3ccccc3)C2=O)cc(Cl)c1O	RTF Ca sens act 71.3
COc1ccc(C(=O)Nc2ccc(C)cc2C(=O)c2ccccc2)c(OC)c1	RTF Ca sens inh 17.2 | RTF Ca inh conf inactive
CCOC1=C2[C@@H](CN(S(=O)(=O)c3ccc(C)cc3)[C@H]2c2ccccc2F)[C@H]2C(=O)N(c3ccccc3)C(=O)[C@H]2C1	none (no result: LANA DNA inh, RTF Ca sens act, RTF Ca sens inh, Keap1-Nrf2 PPI)
COc1cccc(/C=C/C(=O)NCc2cn3cc(Cl)ccc3n2)c1	LANA DNA inh 76.7
O=C(OCCN1C(=O)c2cccc3c(N4CCOCC4)ccc(c23)C1=O)c1ccc(Cl)cc1	none
Cc1cc(C)cc(Cn2cc(CN3CC(N4CCN(CCO)CC4)CS3(=O)=O)nn2)c1 (configuration not stated)	none (no result: LANA DNA inh, RTF Ca sens act, RTF Ca sens inh, Keap1-Nrf2 PPI)
COc1cc(/C=C2\SC(=S)N(NC(=O)c3cccnc3)C2=O)ccc1O	none
O=C1C(Cl)=C(NC2CCCCC2)C(=O)N1Cc1ccccc1	none
CC1(C(=O)NS(=O)(=O)c2ccc(Cl)s2)CCN1C(=O)Cc1ccc(-c2ccccc2)cc1 (configuration not stated)	none (no result: LANA DNA inh, RTF Ca sens act, RTF Ca sens inh, Keap1-Nrf2 PPI)
COc1ccc(C(C)(NC(C)=O)c2nc(-c3cnc4ccccc4c3)cs2)cc1 (configuration not stated)	none (no result: LANA DNA inh, RTF Ca sens act, RTF Ca sens inh, Keap1-Nrf2 PPI)
CC(=O)NCC(=O)OCC(=O)Nc1ccc(C(C)=O)cc1	none
CC(C)CNC(=O)C1(C)CCCN1C(=O)c1cccnc1 (configuration not stated)	none (no result: LANA DNA inh, RTF Ca sens act, RTF Ca sens inh, Keap1-Nrf2 PPI)
CCc1ccccc1NC(=O)CCC(=O)N1CCN(C(C)=O)CC1	none (no result: LANA DNA inh, RTF Ca sens act, RTF Ca sens inh, Keap1-Nrf2 PPI)
CN(C)c1ccc(/C=C2\SC(=S)N(Nc3ncc(C(F)(F)F)cc3Cl)C2=O)cc1	RTF Ca sens act 147
O=C(Nc1ccnn1C1CCN(Cc2cccnc2)CC1)c1ccccc1Cl	RTF Ca sens inh 18 | RTF Ca inh conf inactive
COc1cc(/C=C2\SC(=Nc3ccccc3)N(CCc3c[nH]c4ccccc34)C2=O)ccc1OC(C)C(=O)O (configuration not stated)	RTF Ca sens inh 34.6 | RTF Ca inh conf inactive
CCOc1ccc(/C(O)=C2/C(=O)C(=O)N(c3ccccn3)C2c2ccc(Cl)cc2)c(C)c1 (configuration not stated)	none
CC1(C)Cc2c(C#N)c(N)n(-c3ccccc3)c(=S)c2CO1	none (no result: RTF Ca sens act, RTF Ca sens inh)
CCC(C)[C@H](NC(=O)N1CCCC1)C(=O)OC (some centres not stated)	none
CC1(C)CCN2CCC(C)(C)c3c(O)ccc1c32	RTF Ca sens act 85
CCCCn1c(SC(C)C(=O)NCC2CCCO2)nc2cc(C(=O)OC)ccc2c1=O (configuration not stated)	RTF Ca sens inh 18.5 | RTF Ca inh conf inactive
O=C(O)COc1ccc(/C=N/NC(=O)c2ccc(-c3csc(Nc4ccc(Cl)cc4)n3)cc2)cc1	RTF Ca sens inh 34.3 | RTF Ca inh conf 18.4
CCC(=O)OC1(C)C(=O)C2=COC(c3ccc(OC)cc3)=CC2=C(Br)C1=O (configuration not stated)	RTF Ca sens inh 17 | RTF Ca inh conf inactive
O=C(Nc1cccc2c1CCCC2)c1cc(C2CCCCN2S(=O)(=O)c2cccs2)on1 (configuration not stated)	none (no result: LANA DNA inh, RTF Ca sens act, RTF Ca sens inh, Keap1-Nrf2 PPI)

Screens (PubChem BioAssay)
